According to PubChem BioAssay AID1117319 (Southern Research Institute, 2015):
Where “and” joins values, the source holds several entries; their conditions need not be identical. Equal values may be shown once. The campaign covered roughly 260,000 compounds. About 1,500 (0.58%) were called active. Not shown: some 5% with an inconclusive outcome.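 The calls were made as follows: active = inhibition above a set limit at one or more doses, reproduced on every date tested; inconclusive = results disagree between test dates, or hit never tested in dose response; inactive = the rest.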 Only a sample is shown. Measured potencies and affinities stand elsewhere.

What follows are molecules tested against Virion infectivity factor (Human immunodeficiency virus type 1 group M subtype B (isolate BH10)) + Virion infectivity factor (Human immunodeficiency virus type 1 group M subtype B (isolate BRU/LAI)) + Virion infectivity factor (Human immunodeficiency virus type 1 group M subtype B (isolate PCV12)) + Virion infectivity factor (Human immunodeficiency virus type 1 group M subtype B (isolate HXB2)) + DNA dC->dU-editing enzyme APOBEC-3G (Homo sapiens) (UniProt P69720+P69721+P69722+P69723+Q9HC16) (assay: inhibitors of Vif binding to APOBEC3G peptide, primary screen, biochemical, TR-FRET, GST-Vif 1-94, biotin-A3G peptide, dose response retest (AID 1117319;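 also: Vif residues 1-94 fused to GST binding biotinylated APOBEC3G peptide 110-148; 0% = full assay without inhibitor and 100% = GST in place of GST-Vif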)). Details: stronger effect = higher value.

Structure (SMILES) | inhibition
COc1cccc(CNC(=O)Cn2ncc3c(=O)oc4ccccc4c32)c1 | -6.25% (inactive)
Cc1cccc(-n2ccc(=O)c(C(=O)O)n2)c1 | -11% (inactive)
O=C(Nc1ccc(Cl)c(S(=O)(=O)N2CCOCC2)c1)c1ccccn1 | -0.06% (inactive)
O=C(O)CCCN1C(=O)C2C3CCC(C3)C2C1=O (stereo not drawn) | 6.83% (inactive)
Cc1ccccc1-n1c(C)cc(/C=N/Nc2ccc([N+](=O)[O-])cn2)c1C | 6.93% (inactive)
Cc1cc(/C=N/Nc2ccc([N+](=O)[O-])cn2)c(C)n1-c1ccccc1 | 6.45% (inactive)
Cc1cccc(C)c1-n1c(C)cc(/C=N\Nc2ccc([N+](=O)[O-])cn2)c1C | 10.6% (inactive)
Cc1ccc(-n2c(C)cc(/C=N/Nc3ccc([N+](=O)[O-])cn3)c2C)cc1 | 12.6% (inactive)
Cn1ncc(Cl)c1C(=O)NC(=S)Nc1sc2c(c1C#N)CCCCC2 | 1.11% (inactive)
CC(=O)N(C1=C(O)c2ccccc2C(=O)C1=O)C1CCCCC1 | -2.6% (inactive)
O=C(NCc1ccco1)c1cccnc1Cl | 2.06% (inactive)
COc1ccc(NC(=O)Nc2cccs2)cc1Cl | 3.45% (inactive)
COc1cccc(NC(=O)Nc2cccs2)c1 | 19.8% (inactive)
CC[C@@H]1CCCCc2ccccc2[C@@H](C(=O)C[C@@H](O)CC(C)=O)OC1=O | -2.17% (inactive)
CCC(=O)Nc1cccc(C2=NOC3(C2)C[C@@H](C(N)=O)N(C(=O)c2cc([N+](=O)[O-])cc([N+](=O)[O-])c2)C3)c1 (stereo partly drawn) | 9.27% (inactive)
C/C=C(\C)C(=O)Nc1cccc(C2=NOC3(C2)C[C@H](C(N)=O)N(C(=O)c2cc([N+](=O)[O-])cc([N+](=O)[O-])c2)C3)c1 (stereo partly drawn) | 9.79% (inactive)
CCC(=O)Nc1cccc(C2=NOC3(C2)C[C@@H](C(N)=O)N(C(=O)C(c2ccccc2)c2ccccc2)C3)c1 (stereo partly drawn) | 5.6% (inactive)
C/C=C(/C)C(=O)Nc1cccc(C2=NOC3(C2)C[C@@H](C(N)=O)N(C(=O)CCCCC)C3)c1 (stereo partly drawn) | 4.38% (inactive)
CCC(=O)Nc1cccc(C2=NOC3(C2)C[C@@H](C(N)=O)N(C(=O)COc2ccc(Cl)cc2)C3)c1 (stereo partly drawn) | 1.74% (inactive)
CCCCCC(=O)Nc1cccc(C2=NOC3(C2)C[C@H](C(N)=O)N(C(=O)CCCCC)C3)c1 (stereo partly drawn) | 14.4% (inactive)
C=C(C)C(=O)N1CC2(CC(c3cccc(NC(=O)COc4ccc(Cl)cc4)c3)=NO2)C[C@@H]1C(N)=O (stereo partly drawn) | -2.13% (inactive)
C/C=C(\C)C(=O)Nc1cccc(C2=NOC3(C2)C[C@H](C(N)=O)N(C(=O)C(c2ccccc2)c2ccccc2)C3)c1 (stereo partly drawn) | 17.8% (inactive)
Cc1ccc(-c2cc(C(=O)NC3=NCCS3)c3ccccc3n2)cc1C | -1.5% (inactive)
O=S(=O)(CC=CCS(=O)(=O)c1ccccc1)c1ccccc1 | -17% (inactive)
Cc1nc2nc(C(F)(F)F)[nH]c2nc1C | 0.02% (inactive)
CC(C)(C)NC(=O)C(c1ccc(F)cc1)N(Cc1ccco1)C(=O)CCC(=O)Nc1nccs1 (stereo not drawn) | 5.5% (inactive)
CN[C@@H](C)C(=O)NC[C@H]1O[C@@H](n2cnc3c(N)ncnc32)[C@H](O)[C@@H]1O | -3.01% (inactive)

Structure (SMILES) | inhibition
CC1(C)CC(=O)c2c(O)cc(O)cc2O1 | -0.4% (inactive)
C/C=C(/C)C(=O)Nc1cccc(C2=NOC3(C2)C[C@@H](C(N)=O)N(C(=O)/C=C/CC)C3)c1 (stereo partly drawn) | 13.8% (inactive)
CCC(=O)Nc1cccc(C2=NOC3(C2)C[C@@H](C(N)=O)N(C(=O)CC(c2ccccc2)c2ccccc2)C3)c1 (stereo partly drawn) | 7.06% (inactive)
C/C=C(/C)C(=O)Nc1cccc(C2=NOC3(C2)C[C@@H](C(N)=O)N(C(=O)CC(c2ccccc2)c2ccccc2)C3)c1 (stereo partly drawn) | 24% (inactive)
C/C=C\C(=O)Nc1cccc(C2=NOC3(C2)C[C@H](C(N)=O)N(C(=O)/C=C/CC)C3)c1 (stereo partly drawn) | 5.75% (inactive)
CCC(C)(C(=O)NC1CCCCC1)N(Cc1cccs1)C(=O)Cc1cccs1 (stereo not drawn) | 23.9% (inactive)
COc1cccc(OC)c1NC(=O)C1CCCN1C(=O)Nc1cccc(Cl)c1 (stereo not drawn) | -0.22% (inactive)
O=C(/C=C/c1cccc([N+](=O)[O-])c1)Nc1ccccn1 | 7.78% (inactive)
CCOc1ccccc1NC(=O)COC(=O)COc1cccc2c1OC(C)(C)C2 | 2.02% (inactive)
COC(=O)C(C)N1C(=O)S/C(=C\c2ccc(-c3ccc(C(=O)O)cc3C)o2)C1=O (stereo not drawn) | 15.9% (inactive)
O=C(O)c1ccccc1-c1ccc(/C=C2\SC(=O)N(c3ccccc3)C2=O)o1 | 3.86% (inactive)
Cc1cccc(-n2ccnc2SCC(=O)O)c1C | -0.53% (inactive)
O=C(COc1ccc(Cl)cc1Cl)c1ccc[nH]1 | 19.3% (inactive)
Cc1ccccc1OCC(=O)OCC(=O)c1ccc[nH]1 | 7.12% (inactive)
Cc1ccnc(NC(=O)CCNC(=O)c2ccc(Cl)cc2)c1 | -5.97% (inactive)
COc1ccccc1N1CCN(C(=O)CSc2nnc(NC(=O)C3CC3)s2)CC1 | 9.27% (inactive)
c1ccc(C2CNCCc3ccccc32)cc1 (stereo not drawn) | -8.69% (inactive)
CN1CCc2cc(Cl)c(O)cc2[C@@H](c2ccccc2)C1 | -6.09% (inactive)
CCc1cccc(C)c1NC(=O)Nc1c(Br)cnn1C | -8.57% (inactive)
Cc1ccc(S(=O)(=O)N2C[C@H]3[C@H]4C(=O)N(c5ccccc5)C(=O)[C@H]4C[C@H](OC(=O)NC4CCCC4)[C@@]3(O)C2)cc1 | -0.48% (inactive)
CC(OC(=O)c1ccc2c(c1)OCCO2)C(=O)NC1CCCCC1C (stereo not drawn) | -7.15% (inactive)
COc1ccc(C=C2C(=O)c3ccccc3C2=O)cc1O | 4.34% (inactive)
COc1cc(C=C2C(=O)c3ccccc3C2=O)ccc1O | -0.66% (inactive)
CCOC(=O)C1=C(C)NC(SCC(N)=O)=C(C#N)C1c1cccs1 (stereo not drawn) | -2.81% (inactive)
C#CCSC1=C(C#N)C(c2cccs2)C(C(=O)OCC)=C(C)N1 (stereo not drawn) | 8.23% (inactive)
Cn1c(SCC(=O)Nc2sc3c(c2C#N)CCC3)nnc1C1COc2ccccc2O1 (stereo not drawn) | 2.45% (inactive) and 32% (inactive)
